Screening data from PubChem.
PRMT1 FP inh – inhibitors of human PRMT1 | Q99873 | recombinant PRMT1, activity-based probe fluorescence polarization | inhibition, % at 2.79 µM | 1.3% of 370,000 active | AID 652257;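 active = inhibition above about 21% made by adding two undisclosed values, limit read from the data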
TLR9-MyD88 block – blocks human TLR9 binding to MyD88 | CHO BLA complementation TLR9-MyD88, CCF4 FRET ratio | inhibition, % at 4.98 µM | 0.21% of 340,000 active | AID 504734;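 active = inhibition above the mean over all tested compounds plus 3 SD, cut at about 21% in these data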
NOD2 RIPK2 PPI – inhibitors of human NOD2-RIPK2 interaction; CHO BLA complementation NOD2-RIPK2, CCF4 ratio; O43353; 0.38% of 360,000 active; inhibition, % at 4.98 µM; in the data active = inhibition above about 21%
Target sequence (O43353 whole entry, looked up): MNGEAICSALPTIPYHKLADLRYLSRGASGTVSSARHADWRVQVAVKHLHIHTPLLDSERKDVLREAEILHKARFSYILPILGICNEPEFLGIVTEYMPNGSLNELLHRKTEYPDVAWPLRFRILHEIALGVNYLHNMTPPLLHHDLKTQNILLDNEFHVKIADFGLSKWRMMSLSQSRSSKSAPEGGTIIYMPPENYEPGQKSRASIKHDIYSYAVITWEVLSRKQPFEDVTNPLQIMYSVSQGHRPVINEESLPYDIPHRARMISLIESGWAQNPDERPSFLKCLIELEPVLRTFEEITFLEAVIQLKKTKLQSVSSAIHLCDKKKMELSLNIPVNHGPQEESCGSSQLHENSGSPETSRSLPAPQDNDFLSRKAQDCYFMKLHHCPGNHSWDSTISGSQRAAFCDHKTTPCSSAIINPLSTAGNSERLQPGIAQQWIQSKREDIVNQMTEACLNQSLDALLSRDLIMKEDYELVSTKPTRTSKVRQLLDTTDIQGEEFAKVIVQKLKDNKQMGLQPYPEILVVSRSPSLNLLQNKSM
TLR4 MyD88 comp – TLR4-MyD88 interaction inhibition in cells; O00206+Q99836; HeLa CL3-4 TLR4/MyD88 BLA complementation, FRET ratio; inhibition, % at 8.4 µM; 0.18% of 200,000 active; AID 861; in the data active = inhibition above about 25%
rCAG binder – r(CAG) repeat RNA binding; inhibition, % at 3 µM; TO-PRO-1 dye displacement fluorescence; 1.3% of 370,000 active;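 active = inhibition above the plate cutoff, the mean of all test compounds on that plate plus 3 SD, cut at about 35% in these data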;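 note: higher means more dye released from RNA so lower well fluorescence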
ABHD5-PLIN5 inh – ABHD5-PLIN5 protein interaction inhibition; inhibition, % at 4 µM; Split G. princeps luciferase complementation, luminescence, 4 h; 0.78% of 360,000 active;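 active = inhibition above the mean inhibition across every tested compound plus 3 SD, cut at about 22% in these data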
rCAG binder conf – r(CAG) RNA repeat binding, confirmation | shares compounds with rCAG binder | TO-PRO-1 dye displacement fluorescence | inhibition, % at 3 µM | 70% of 4,300 active | AID 652065;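 active = inhibition above a per-plate cutoff, the mean inhibition of sample wells plus 3 SD, cut at about 35% in these data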;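 note: loss of TO-PRO-1 fluorescence as compound displaces dye from 1x1 AA loop RNA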
DNA CAG counter – DNA CAG dye complex inhibition counter-screen | 94% of 4,300 active | inhibition, % at 3 µM | d(CAG) DNA oligo TO-PRO-1 dye displacement, fluorescence | AID 652068 | shares compounds with rCAG binder;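 active = inhibition above its plate's cutoff, the mean test-well inhibition plus 3 SD, cut at about 4.8% in these data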;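 note: hits displace the dye from DNA and so lower well fluorescence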
Of the large screens only hits and unclear results are named; the others gave an inactive call (follow-up assays come after a bar, where shown). Most compounds without a hit are left out; they make up all but 3.3% or so of the library.

O=c1[nH]c2ccccc2nc1-c1c[nH]c2ccccc12	rCAG binder 43 (no result: TLR4 MyD88 comp) | rCAG binder conf inactive | DNA CAG counter 14
CC(=O)Nc1ccc(C=NNc2ccc(S(=O)(=O)Nc3ccccc3C(=O)O)cc2[N+](=O)[O-])cc1	rCAG binder 88.5 (no result: TLR4 MyD88 comp) | rCAG binder conf 91.8 | DNA CAG counter 73.7
CCCCC[C@@H]1C=C(C(=O)O)[C@H](c2ccc(OC)c(OC)c2)N1S(=O)(=O)c1ccc(C)cc1	rCAG binder 49.9 (no result: TLR4 MyD88 comp) | rCAG binder conf 43.6 | DNA CAG counter 13.6
Cc1nc(NS(=O)(=O)c2ccccc2)sc1NC(=O)Nc1ccc(Cl)cc1	rCAG binder 49 (no result: TLR4 MyD88 comp) | rCAG binder conf 38 | DNA CAG counter 15
O=C(c1ccccc1NS(=O)(=O)c1ccc(Cl)cc1)N1CCc2ccccc21	rCAG binder 47.1 | rCAG binder conf 60.9 | DNA CAG counter 15.2
CCOc1cc(/C=C(/NC(C)=O)C(=O)O)cc(Cl)c1OCc1cccc(Br)c1	rCAG binder 44.0 (no result: TLR4 MyD88 comp) | rCAG binder conf inactive | DNA CAG counter 5.5
CN1C(=O)/C(=C/c2ccc(-c3ccccc3[N+](=O)[O-])o2)SC1=Nc1ccc(Cl)c(C(=O)O)c1	rCAG binder 43 | rCAG binder conf 85 | DNA CAG counter 51
Cc1nc2ccc([N+](=O)[O-])cc2nc1C	none
N#CC(C(=S)Nc1ccccc1)c1nc2ccccc2[nH]1 (centres undefined)	rCAG binder 65.1 (no result: TLR4 MyD88 comp) | rCAG binder conf 45.6 | DNA CAG counter 15.7
CCC[C@H]1[C@@H](OC(=O)NC(CC)CC)CC[C@@]23CCCN2C(=O)CCC[C@@H]13	none (no result: TLR9-MyD88 block, NOD2 RIPK2 PPI, TLR4 MyD88 comp, rCAG binder, ABHD5-PLIN5 inh)
CCOc1ccc(-n2c(SCC(=O)c3ccc4ccccc4c3)nnc2-c2ccc(OC)cc2)cc1	none (no result: TLR9-MyD88 block, NOD2 RIPK2 PPI, TLR4 MyD88 comp, ABHD5-PLIN5 inh)
COc1ccc(CC(=O)Nc2ccc(C)cc2S(=O)(=O)N2CCOCC2)cc1OC	none (no result: TLR9-MyD88 block, NOD2 RIPK2 PPI, TLR4 MyD88 comp, ABHD5-PLIN5 inh)
Cc1ccc(N2NC(=O)/C(=C\c3cc4c(cc3[N+](=O)[O-])OCO4)C2=O)cc1C	PRMT1 FP inh 24, rCAG binder 64 | rCAG binder conf 45 | DNA CAG counter 18
Cc1ccc(NC(=O)COCC(=O)Nc2ccc(C)cc2)cc1	none (no result: TLR4 MyD88 comp)
COc1cccc(CN2CCN(CCCc3ccccc3)C(CCO)C2)c1O (centres undefined)	none (no result: TLR4 MyD88 comp)
CCc1nc2c(OCc3cc(Cl)cc(Cl)c3)cccn2c1N(C)C(=O)c1ccc(OC)cc1	none (no result: TLR9-MyD88 block, TLR4 MyD88 comp)
Nc1nnnn1/N=C/c1ccccc1Cl	none (no result: TLR4 MyD88 comp)
O=C(Nc1ccc(C(=O)O)cc1)/C(=C/c1ccc2c(c1)OCO2)NC(=O)c1cccc(Br)c1	rCAG binder 50 | rCAG binder conf 41 | DNA CAG counter 10
CC(=O)Nc1ccc(Nc2cc(N(C)C)c3nonc3c2[N+](=O)[O-])cc1	none (no result: TLR4 MyD88 comp)
CCN=c1scc(C)n1/N=C/c1cc(Br)c(O)c(Br)c1	rCAG binder 36 | rCAG binder conf 42 | DNA CAG counter 18
COc1ccc(C(=O)/C(C#N)=N/Nc2cccc([N+](=O)[O-])c2)cc1	rCAG binder 44 | rCAG binder conf 52 | DNA CAG counter 13
CC(=O)c1c(COC(=O)c2ccccc2Cl)nc2ccccc2[n+]1[O-]	none (no result: TLR4 MyD88 comp)
COc1ccc(N2CCN(CC(=O)c3ccccc3)CC2)cc1	none (no result: TLR4 MyD88 comp)
O=C(Nc1cccc(F)c1)/C(=C\c1cccnc1)NC(=O)c1ccco1	none
CCOC(=O)Nc1sc(NS(=O)(=O)c2ccccc2)nc1C	none
CCC(c1nnnn1CCOC)N(Cc1cc2cc(C)c(C)cc2[nH]c1=O)CC1CCCO1 (centres undefined)	none
CC(C)CN1C(=O)C(=O)N(CC(=O)c2ccc3c(c2)CCCC3)C1=O	none (no result: TLR4 MyD88 comp)
O=C(NCCc1ccccc1)c1ccc2c(=O)[nH]c3c(C(=O)NCC4CCCO4)sc(=S)n3c2c1 (centres undefined)	rCAG binder 91 (no result: TLR4 MyD88 comp) | rCAG binder conf 93 | DNA CAG counter 71
